Results on twelve molecules are retold here after publication PMC11062922 (Nature Chemical Biology, 2023).

What all share (parameters): species or system human, MV4-11 + K-562 + COLO205 + SK-N-BE2 + OVCAR-8
The subject of one experiment is EGFR. The following applies: read-out: apparent Kd, n = 1.
A further experiment concerns PIK3CG. The following applies: read-out: apparent Kd, compound concentrations: 100 nM and 1000 nM (sheet 'Samples'), n = 1.
In another experiment the test system is RIPK2. Conditions: read-out: apparent Kd, n = 1.
A further experiment deals with EPHA5. The following applies: read-out: apparent Kd; compound concentrations: 100 nM and 1000 nM (sheet 'Samples'), CATDS: 0.352465913660859; n = 1.
The test system of the next experiment is PIK3CD. The following applies: read-out: apparent Kd, compound concentrations: 100 nM and 1000 nM (sheet 'Samples'), n = 1.
The test system of a further experiment is NTRK1. Conditions: read-out: apparent Kd; compound concentrations:100 nM and 1000 nM (sheet 'Samples'); n = 1.
The next experiment relates to PDXK. The following applies: read-out: apparent Kd; compound concentrations:100 nM and 1000 nM (sheet 'Samples'); n = 1.
The next experiment deals with EIF2AK1. The following applies: read-out: apparent Kd; compound concentrations:100 nM and 1000 nM (sheet 'Samples'); n = 1.
The subject of a further experiment is GAK. The following applies: read-out: apparent Kd, n = 1.
Another experiment deals with MAPK11. The following applies: read-out: apparent Kd; compound concentrations:100 nM and 1000 nM (sheet 'Samples'); n = 1.
A further experiment has as its system MAPK14. The following applies: read-out: apparent Kd; compound concentrations:100 nM and 1000 nM (sheet 'Samples'); n = 1.
The subject of the next experiment is MAPK8. Conditions: read-out: apparent Kd; compound concentrations:100 nM and 1000 nM (sheet 'Samples'); n = 1.
In the next experiment the test system is MAPK9. Conditions: read-out: apparent Kd; compound concentrations:100 nM and 1000 nM (sheet 'Samples'); n = 1.
A further experiment concerns MAPKAPK2. The following applies: read-out: apparent Kd, n = 1.
The test system of the next experiment is PIP4K2C. Conditions: read-out: apparent Kd; compound concentrations:100 nM and 1000 nM (sheet 'Samples'); n = 1.
A further experiment concerns SIK2. Conditions: read-out: apparent Kd; compound concentrations:100 nM and 1000 nM (sheet 'Samples'); n = 1.
The next experiment concerns SIK3. The following applies: read-out: apparent Kd; compound concentrations:100 nM and 1000 nM (sheet 'Samples'); n = 1.
The next experiment relates to TAOK2. The following applies: read-out: apparent Kd; compound concentrations:100 nM and 1000 nM (sheet 'Samples'); n = 1.
The test system of a further experiment is TESK2. Conditions: read-out: apparent Kd; compound concentrations: 100 nM and 1000 nM (sheet 'Samples'), CATDS: 0.39865436806100402; n = 1.
A further experiment relates to NQO1. Conditions: read-out: apparent Kd, compound concentrations: 100 nM and 1000 nM (sheet 'Samples'), n = 1.
In another experiment the test system is PGK1. The following applies: read-out: apparent Kd; compound concentrations:100 nM and 1000 nM (sheet 'Samples'); n = 1.
Another experiment relates to EPHA1. Conditions: read-out: apparent Kd; compound concentrations: 100 nM and 1000 nM (sheet 'Samples'), CATDS: 8.4373240562764601E-2; n = 1.
A further experiment relates to EPHB4. The following applies: read-out: apparent Kd; compound concentrations: 100 nM and 1000 nM (sheet 'Samples'), CATDS: 9.3319537671251104E-2; n = 1.
The next experiment deals with PIK3CA. Conditions: read-out: apparent Kd; compound concentrations: 100 nM and 1000 nM (sheet 'Samples'), CATDS: 0.12114887477335; n = 1.
The test system of a further experiment is RIPK3. The following applies: read-out: apparent Kd; compound concentrations: 100 nM and 1000 nM (sheet 'Samples'), CATDS: 8.3491494498952795E-2; n = 1.
The test system of another experiment is MAP2K5. The following applies: read-out: apparent Kd; compound concentrations:100 nM and 1000 nM (sheet 'Samples'); n = 1.
For another experiment, the system named is YES1. The following applies: read-out: apparent Kd; compound concentrations:100 nM and 1000 nM (sheet 'Samples'); n = 1.
Setting [1] is: compound concentrations:100 nM and 1000 nM (sheet 'Samples').

Read-outs that look alike come from different tables or passages of the source.

Turning to `COc1ccc2ncnc(Nc3ccc(OCc4ccccc4)cc3)c2c1.Cl` [GI261520A], the potency estimated from few doses was 67.2 nM with EGFR (compound concentrations: 100 nM and 1000 nM (sheet 'Samples'), CATDS: 0.82087147453604603); 1240 nM in the experiment with PIK3CG (CATDS: 0.25285428644367502); 1100 nM in the experiment on RIPK2 (compound concentrations: 100 nM and 1000 nM (sheet 'Samples'), CATDS: 0.26130568040748398).
Consider `Cn1cc(C2=C(c3c[nH]c4ccccc34)C(=O)NC2=O)c2ccccc21` [RO0317884-000], for which the potency estimated from few doses is 1650 nM with EPHA5 and 146 nM with PIK3CD (CATDS: 0.85995893919281496).
For the molecule `Cl.O=S(=O)(c1cccc(F)c1)c1ccc(Nc2ncnc3cc(Br)sc23)cc1Cl` [GSK306886A], the potency estimated from few doses with EGFR (compound concentrations: 100 nM and 1000 nM (sheet 'Samples'), CATDS: 0.33527903035184697) is 1350 nM; with PIK3CD (CATDS: 0.982888258017659), 11.9 nM.
`Cl.c1ccc(Cc2nc3ccc(Nc4ncnc5ccccc45)cc3[nH]2)cc1` [GR269666A_KCGS]: the potency estimated from few doses with EGFR (setting [1]) is 76 nM; in the experiment on NTRK1, 1110 nM; in the experiment on PDXK it was 1550 nM.
As to `Cn1c(=O)c(-c2ccccc2Cl)cc2cnc(NC3CCOCC3)nc21` [RO3303470-000], the potency estimated from few doses is 1090 nM with EIF2AK1; 695 nM in the experiment on GAK (setting [1]); 20.2 nM with MAPK11; 24 nM in the experiment with MAPK14; 318 nM in the experiment on MAPK8; 202 nM in the experiment with MAPK9. Further, the potency estimated from few doses is 12.5 nM in the experiment with MAPKAPK2 (setting [1]); 1140 nM with PIP4K2C; 503 nM with RIPK2 (setting [1]); 1330 nM in the experiment with SIK2; 604 nM in the experiment with SIK3; 1880 nM in the experiment on TAOK2.
For the molecule `CS(=O)(=O)CCNCc1coc(-c2ccc3ncnc(Nc4ccc(OCc5ccccc5)cc4)c3c2)c1` [GW566221B], the potency estimated from few doses was 43.8 nM with EGFR (compound concentrations: 100 nM and 1000 nM (sheet 'Samples'), CATDS: 0.90978509927548601); 839 nM in the experiment with RIPK2 (compound concentrations: 100 nM and 1000 nM (sheet 'Samples'), CATDS: 0.34472781375122202).
For the molecule `Cl.O=S(=O)(CCNCc1ccc(-c2ccc3ncnc(Nc4ccc(OCc5cccc(F)c5)c(Cl)c4)c3c2)o1)c1ccccc1` [GW633459A], the potency estimated from few doses is 597 nM in the experiment on EGFR (compound concentrations: 100 nM and 1000 nM (sheet 'Samples'), CATDS: 0.67043836864821504); 1830 nM with TESK2.
Take `CC(=O)NCc1cccc(C#Cc2cncnc2Nc2ccc(OCc3cccc(F)c3)c(Cl)c2)c1` [GW807930X]: the potency estimated from few doses in the experiment on EGFR (compound concentrations: 100 nM and 1000 nM (sheet 'Samples'), CATDS: 0.88842612806031096) is 149 nM; in the experiment on NQO1 (CATDS: 0.34789699583550798) it was 2230 nM.
As for `CS(=O)(=O)CCNCc1nc(-c2ccc3ncnc(Nc4ccc(OCc5cccc(F)c5)c(Cl)c4)c3c2)cs1.Cl` [GW583340C], the potency estimated from few doses is 96.3 nM in the experiment with EGFR (compound concentrations: 100 nM and 1000 nM (sheet 'Samples'), CATDS: 0.528390210256103); 119 nM in the experiment on PGK1.
Take `COc1cc2ncnc(Nc3ccc(F)c(Cl)c3)c2cc1O[C@H]1CC[C@H](N)CC1` [BIBW3133BS]: the potency estimated from few doses with EGFR (compound concentrations: 100 nM and 1000 nM (sheet 'Samples'), CATDS: 0.31081219561231099) was 48.6 nM; with EPHA1, 670 nM; in the experiment with EPHB4, 508 nM; in the experiment with GAK (compound concentrations: 100 nM and 1000 nM (sheet 'Samples'), CATDS: 7.6130935509039099E-2) it was 922 nM; with MAPKAPK2 (compound concentrations: 100 nM and 1000 nM (sheet 'Samples'), CATDS: 6.9663188807488702E-2), 1270 nM; with PIK3CA, 273 nM. The potency estimated from few doses is 46.8 nM in the experiment with PIK3CD (CATDS: 0.31843258690153697); 660 nM in the experiment on PIK3CG (CATDS: 8.4802846120227496E-2); 624 nM with RIPK2 (compound concentrations: 100 nM and 1000 nM (sheet 'Samples'), CATDS: 8.6500761240037902E-2); 691 nM with RIPK3.
Consider `COc1cc2ncnc(Nc3ccc4c(cnn4Cc4ccccc4)c3)c2cc1OC.Cl` [GW282449A], for which the potency estimated from few doses was 1.29 nM with EGFR (setting [1]), 1120 nM in the experiment on MAP2K5, 210 nM in the experiment with RIPK2 (setting [1]) and 1110 nM in the experiment on YES1.
On to `CN(C)C(=O)O[C@@H]1CN[C@@H](C#Cc2cc3ncnc(Nc4ccc(OCc5cccc(F)c5)c(Cl)c4)c3s2)C1` [GSK238063A], for which the potency estimated from few doses in the experiment with EGFR (compound concentrations: 100 nM and 1000 nM (sheet 'Samples'), CATDS: 0.84282841422731203) was 175 nM; in the experiment with NQO1 (CATDS: 0.35542679551124801) it was 1700 nM.
